FBPA Giardia inh: qHTS Assay for Inhibitors of Fructose-1,6-bisphosphate Aldolase from Giardia Lamblia. A8B2U2. 0.71% of 290,000 active. Potency, µM (doses to about 59.6 µM), inactives show top-dose activity, negative = inhibition, hits mostly inhibitors. AID 2451, 2010. purified Giardia FBPA; note: potency is the fitted concentration of half-maximal effect; nearly all actives have a fitted effect of over 55% in size
Target sequence (A8B2U2 whole entry, looked up): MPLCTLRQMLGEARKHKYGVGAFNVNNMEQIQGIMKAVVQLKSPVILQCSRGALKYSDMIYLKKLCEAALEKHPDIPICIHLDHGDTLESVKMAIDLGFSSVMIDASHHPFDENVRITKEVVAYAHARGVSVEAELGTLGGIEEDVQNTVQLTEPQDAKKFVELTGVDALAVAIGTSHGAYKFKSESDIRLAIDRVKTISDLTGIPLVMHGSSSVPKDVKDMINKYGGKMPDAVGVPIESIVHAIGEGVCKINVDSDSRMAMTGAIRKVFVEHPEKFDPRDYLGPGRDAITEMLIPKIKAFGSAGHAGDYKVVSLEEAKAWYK
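40 nM FBPA preincubated 10 min at RT with compound (up to 57.5 uM final), then substrate plus GAPDH/TPI/NAD/arsenate coupling and diaphorase/resazurin added. Fluorescence read after 20 min at RT, 525/598 nm.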
HCMV antiviral: qHTS Assay for inhibitors of the human cytomegalovirus (HCMV); HFF cells, HCMV-luciferase reporter, 72 h; stronger effect = lower value; activity change, negative = inhibition, % at 57.5 µM; 4.5% of 410,000 active; AID 1259415, 2018; in the data active = activity change below about -60%; inconclusive = no clear call, values can overlap the other calls; inactive = above about -39%
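HFF cells seeded 16 h at 37C, treated with compounds, infected with luciferase-reporter HCMV at MOI 1 PFU/cell; luciferase read at 72 h post infection, normalized to buffer-only and Salinomycin controls.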
FMDV antiviral: High Throughput Screening for Foot and Mouth Disease Virus Antivirals; FMDV antiviral cell-based qHTS; Potency, µM (top dose mostly 57.9 µM), inactives show at the top dose activity change, negative = inhibition, usual class: inhibitors; 1.2% of 410,000 active; AID 1159524, 2015; calls by dose curve; tested in HEK293T cells; note: read-out not given here; potency is the fitted concentration of half-maximal effect; nearly all actives have a fitted effect of over 45% in size
HCV inh: qHTS Assay for Inhibitors of Hepatitis C Virus (HCV); AID 651820, 2012; 3.4% of 340,000 active; Huh7.5.1 HCVcc-Cre infection, luciferase reporter, 44 h; Potency, µM (highest dose often 41.8 µM), without a hit: top-dose activity change, negative = inhibition, hits mostly inhibitors; note: potency is the fitted concentration of half-maximal effect
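Cells seeded at 1,000/well and cultured 4 h, then compounds added followed by HCVcc-Cre virus (~0.5 moi). After 44 h further culture, luciferase substrate was added, plates held 15 min at room temperature, and luminescence read for 15 sec.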
VACV mCherry inh: qHTS for Stage-Specific Inhibitors of Vaccinia Orthopoxvirus: mCherry Reporter Primary qHTS. AID 720579, 2013. Vaccinia virus mCherry reporter infection, fluorescence. Potency, µM (doses to about 36.5 µM), for inactives: top-dose activity change, negative = inhibition, most hits filed as inhibitors. 0.63% of 310,000 active; calls by dose curve; tested in A549 cells; note: potency is the fitted concentration of half-maximal effect; nearly all actives have a fitted effect of over 35% in size
VACV Venus inh: qHTS for Stage-Specific Inhibitors of Vaccinia Orthopoxvirus: Venus Reporter Primary qHTS | Potency, µM (doses to about 36.5 µM), without a hit: at the highest dose activity change, negative = inhibition, usual class: inhibitors | Vaccinia virus Venus reporter expression, fluorescence | 0.46% of 330,000 active; calls by dose curve; tested in A549 cells; note: potency is the fitted concentration of half-maximal effect; nearly all actives have a fitted effect of over 30% in size
Starred values were filed as active, the others as inactive; i = inactive; ? = inconclusive; . = not tested or not shown; [ ] = another dose, or the depositor's remark. This is a sample that favours compounds with a hit; in the whole collection about 7.5% have one here. Unless noted, calls come from the whole dose curve; as a rule, active = well fitted curve in the direction sought with a large enough effect; inconclusive = small, poorly fitted or top-dose-only effect, or another doubt; inactive = no such curve, though single readings can be large; an effect the other way counts as inactive or inconclusive. % is set by controls: 0 for no effect and ±100 for the full control effect.

SMILES | FBPA Giardia inh | HCMV antiviral | FMDV antiviral | HCV inh | VACV mCherry inh | VACV Venus inh
C=Cc1ccc(Cn2c(C)c(C(=O)NCc3ccc(C#N)cc3)sc2=O)cc1 | . | -60* | ? | . | -6% | -3%
COc1ccc(/C=C/C(=O)Nc2ccc(Cl)c(Cl)c2)cc1OC | . | -81* | ? | . | -13% | -15%
O=C(Nc1cccc(C(=O)Nc2cccc(Br)c2)c1)c1ccccc1 | -1% | -22 | 0% | 14µM* | . | .
C=CCc1cc(OC)ccc1OCCOCCN1CCc2ccccc2C1 | ? | -39 | ? | -19% | ? | -12%
O=C(CCc1ccc(S(=O)(=O)N2CCOCC2)cc1)N/N=C/c1ccc(F)cc1F | 3% | 1 | 15% | 31% | i | -23%
Cc1ccc(Oc2ccc(-c3nnc(-c4ccccc4)o3)cc2[N+](=O)[O-])cc1C | 7% | . | . | 7% | . | .
Cc1noc(C)c1CN1CCN2C=C(C(=O)NCCCc3ccccc3)OC2=NC1=O | . | 10 | . | . | . | .
CCOc1ccc(S(=O)(=O)O)c2cccnc12 | . | -1 | . | . | . | .
O=C(NC(=S)Nn1cnnc1)c1ccccc1 | . | -24 | -16% | 26% | i | -11%
COc1ccc(N=c2sc3ccccc3n2C)cc1 | -8% | 31 | . | -26% | i | 2%
CC(C)(C)OC(=O)N1CCC(c2c(C(=O)NCc3ccco3)cnn2-c2ccccc2)CC1 | . | ? | 4% | . | -5% | -12%
Cc1ccc(OCCNC(=O)c2cccc(Oc3ccc(C(F)(F)F)cc3[N+](=O)[O-])c2)cc1 | 0% | -80* | ? | ? | ? | ?
COc1ccc(OC)c(-c2cc(C(=O)N/N=C/c3ccc(F)cc3)c3ccccc3n2)c1 | . | 0 | -13% | 1% | -3% | -3%
CCOC(=O)/C(C#N)=C(/C)c1ccc(OC)cc1 | -2% | 14 | 0% | 32µM* | -11% | -6%
CCc1cc2c(cc3c(=O)n(CC(=O)N4CCN(c5ccccn5)CC4)nc(CC)n32)s1 | 6% | -6 | . | 7.9µM* | -11% | -3%
COc1ccc(-c2ccc(-c3nc4c(c(=O)[nH]c(=O)n4Cc4ccccc4)n3C)o2)c([N+](=O)[O-])c1 | ? | 2 | -17% | ? | -7% | 4%
O=C(Nc1cc(Cl)cc(Cl)c1)c1ccc(F)c(S(=O)(=O)N2CCc3ccccc32)c1 | . | -96* | ? | . | -26% | -21%
CCCS(=O)(=O)NC(=O)C1(C)CCN(C(=O)/C=C/c2ccccc2)C1 (stereo not given) | . | . | 0% | . | 1% | 3%
O=c1cc(N2CCN(c3cccc(Cl)c3)CC2)[nH]c(=O)n1C1CCCCC1 | 1% | -93* | -9% | -32% | . | ?
CCOC(=O)C1=C(N)OC2=C(C(=O)CC(C)(C)C2)C1c1cc(CSc2nnnn2C)cs1 (stereo not given) | 13% | 9 | -19% | 4% | i | -5%
CC1=CC(C)(C)Nc2ccc(OC(=O)CN3C(=O)CCC3=O)cc21 | ? | -94* | . | 11µM* | i | 73%
O=c1c(-c2ccccc2)c(O)c2ccccc2n1-c1ccccc1 | -12% | -64* | -5% | 10% | -19% | -8%
C[C@H](CO)N1C[C@H](C)[C@@H](CN(C)CC2CC2)Oc2c(NC(=O)C3CC3)cccc2C1=O | . | 6 | 32% | 25%[8.37 µM] | 0% | -1%
Nc1nc(-c2ccc3ccccc3c2)cs1 | -5% | 4 | 45% | -7% | -23% | -20%
CC(=O)c1cccc(NC(=O)c2cccc3c(-c4cccc(C(N)=O)c4)coc23)c1 | . | ? | 35µM* | . | ? | ?
CCOc1ccc(/C=C2/Sc3ccc(C(=O)N4CCN(C(=O)c5ccco5)CC4)cc3N(C)C2=O)cc1OC | -10% | . | . | . | . | .
CCOc1cc(C(=O)NCC(c2ccc(N(C)C)cc2)N2CCOCC2)cc(OCC)c1OCC (stereo not given) | . | -62* | -22% | . | -13% | -9%
COc1ccccc1C(=O)N[C@@H]1c2ccccc2C2(CCN(Cc3cccnc3)CC2)[C@H]1O | . | . | -6% | . | -16% | -8%
Cc1cc(C(=O)N2CCC2(C)C(=O)NS(=O)(=O)c2cccc(Cl)c2)nn1C (stereo not given) | . | 18 | -2% | . | 26% | 2%

Bioassay records (PubChem)
